The supplement of paper PMC11006884
About 6,500 targets were measured; listed, in parts, are those with a hit and a random draw of the rest. About 2% of all pairs of compound and target were hits.

compound: COC(=O)C#Cc1ccccc1 [methyl 3-phenylpropiolate]; experiment: log2 ratio of iodoacetamide-alkyne labeling of the cysteine site, DMSO over compound (competition); higher = stronger covalent engagement of the cysteine by the compound, active = 1 or more; details: 500 µM; treatment time 1 h; system: HEK293T cell lysate
Outline: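 HEK293T lysate at 2 mg/mL was treated with vehicle or electrophile (500 µM) for 1 h at ambient temperature, then labelled with iodoacetamide alkyne (1 h), clicked to sCIP-TMT reagents, pooled, digested with trypsin overnight at 37 °C, enriched on streptavidin and eluted with acid. Peptides were analysed by Orbitrap Eclipse LC-MS/MS with FAIMS and quantified in FragPipe, using duplicate channels and three replicates, with cysteines quantified in only one replicate excluded. The log2 competition ratio for each cysteine is the mean control-channel reporter intensity divided by the mean compound-channel reporter intensity.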

Sequence of UniProt P13489 (P13489 whole entry, looked up): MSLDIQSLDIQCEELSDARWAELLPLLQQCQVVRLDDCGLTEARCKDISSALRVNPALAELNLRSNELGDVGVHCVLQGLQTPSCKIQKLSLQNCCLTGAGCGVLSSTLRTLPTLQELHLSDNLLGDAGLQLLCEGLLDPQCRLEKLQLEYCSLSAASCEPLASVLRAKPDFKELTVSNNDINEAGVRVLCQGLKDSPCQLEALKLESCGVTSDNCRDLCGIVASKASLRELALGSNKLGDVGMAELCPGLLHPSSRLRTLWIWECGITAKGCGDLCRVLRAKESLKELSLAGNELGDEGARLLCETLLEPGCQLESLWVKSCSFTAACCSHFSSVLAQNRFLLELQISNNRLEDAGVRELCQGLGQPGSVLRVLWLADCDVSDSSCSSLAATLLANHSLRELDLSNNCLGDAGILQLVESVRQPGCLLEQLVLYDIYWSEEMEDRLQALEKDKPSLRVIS
Sequence of UniProt P08047 (P08047 whole entry, looked up): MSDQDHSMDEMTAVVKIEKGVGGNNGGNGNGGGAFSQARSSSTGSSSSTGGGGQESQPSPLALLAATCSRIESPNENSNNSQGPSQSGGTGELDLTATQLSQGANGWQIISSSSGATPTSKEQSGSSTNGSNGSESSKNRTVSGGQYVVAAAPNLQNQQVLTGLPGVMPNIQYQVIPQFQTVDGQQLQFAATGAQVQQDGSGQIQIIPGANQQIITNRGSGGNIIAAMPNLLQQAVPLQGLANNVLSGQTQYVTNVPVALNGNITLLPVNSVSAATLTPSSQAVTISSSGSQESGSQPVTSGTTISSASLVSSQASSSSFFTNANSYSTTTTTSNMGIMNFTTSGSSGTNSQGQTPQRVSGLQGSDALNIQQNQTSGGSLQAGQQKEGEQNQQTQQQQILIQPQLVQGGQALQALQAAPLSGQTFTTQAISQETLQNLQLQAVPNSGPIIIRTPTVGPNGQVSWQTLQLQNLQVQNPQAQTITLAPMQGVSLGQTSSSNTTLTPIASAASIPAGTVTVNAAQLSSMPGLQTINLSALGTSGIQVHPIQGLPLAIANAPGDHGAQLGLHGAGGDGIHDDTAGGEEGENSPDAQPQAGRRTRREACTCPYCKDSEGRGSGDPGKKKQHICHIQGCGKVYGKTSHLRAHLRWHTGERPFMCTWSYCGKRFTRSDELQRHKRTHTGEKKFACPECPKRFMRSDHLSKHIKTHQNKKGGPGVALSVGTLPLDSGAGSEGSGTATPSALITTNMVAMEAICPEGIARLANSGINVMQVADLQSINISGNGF
Sequence of UniProt P46459 (P46459 whole entry, looked up): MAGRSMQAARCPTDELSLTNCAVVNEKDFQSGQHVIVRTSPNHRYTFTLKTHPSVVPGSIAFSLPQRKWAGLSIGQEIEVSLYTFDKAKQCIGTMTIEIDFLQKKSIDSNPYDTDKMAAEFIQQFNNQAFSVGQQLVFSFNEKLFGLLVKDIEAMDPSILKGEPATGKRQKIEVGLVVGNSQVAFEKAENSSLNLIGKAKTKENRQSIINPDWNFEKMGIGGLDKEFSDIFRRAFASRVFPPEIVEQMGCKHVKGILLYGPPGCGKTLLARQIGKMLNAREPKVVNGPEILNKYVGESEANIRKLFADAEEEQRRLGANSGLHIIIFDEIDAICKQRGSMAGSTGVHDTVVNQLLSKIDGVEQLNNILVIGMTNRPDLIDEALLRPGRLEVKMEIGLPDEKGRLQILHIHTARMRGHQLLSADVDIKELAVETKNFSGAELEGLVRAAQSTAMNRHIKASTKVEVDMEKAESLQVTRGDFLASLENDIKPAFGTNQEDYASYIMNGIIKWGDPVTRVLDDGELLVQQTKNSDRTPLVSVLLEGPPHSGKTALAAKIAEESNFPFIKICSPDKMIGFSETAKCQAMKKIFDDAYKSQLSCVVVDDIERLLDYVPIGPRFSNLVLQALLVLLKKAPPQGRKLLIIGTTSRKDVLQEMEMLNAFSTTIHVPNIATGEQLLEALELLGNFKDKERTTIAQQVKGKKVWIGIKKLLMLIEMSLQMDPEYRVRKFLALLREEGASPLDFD
Sequence of UniProt P38117 (P38117 whole entry, looked up): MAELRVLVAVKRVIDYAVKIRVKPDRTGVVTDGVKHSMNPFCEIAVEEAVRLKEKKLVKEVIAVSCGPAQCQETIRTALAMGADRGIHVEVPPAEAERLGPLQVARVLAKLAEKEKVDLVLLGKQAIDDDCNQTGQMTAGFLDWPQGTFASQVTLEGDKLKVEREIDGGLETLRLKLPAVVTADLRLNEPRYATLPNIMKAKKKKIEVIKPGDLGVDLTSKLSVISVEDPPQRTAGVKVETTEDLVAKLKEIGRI
Sequence of UniProt P29372 (P29372 whole entry, looked up): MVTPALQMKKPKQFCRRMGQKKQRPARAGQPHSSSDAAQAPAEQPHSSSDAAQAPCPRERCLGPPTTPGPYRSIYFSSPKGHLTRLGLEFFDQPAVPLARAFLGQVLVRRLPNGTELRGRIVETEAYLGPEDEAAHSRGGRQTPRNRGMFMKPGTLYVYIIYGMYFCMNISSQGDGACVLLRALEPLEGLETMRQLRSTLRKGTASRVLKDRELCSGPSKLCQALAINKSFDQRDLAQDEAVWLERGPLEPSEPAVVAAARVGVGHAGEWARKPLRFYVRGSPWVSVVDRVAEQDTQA
Sequence of UniProt O95140 (O95140 whole entry, looked up): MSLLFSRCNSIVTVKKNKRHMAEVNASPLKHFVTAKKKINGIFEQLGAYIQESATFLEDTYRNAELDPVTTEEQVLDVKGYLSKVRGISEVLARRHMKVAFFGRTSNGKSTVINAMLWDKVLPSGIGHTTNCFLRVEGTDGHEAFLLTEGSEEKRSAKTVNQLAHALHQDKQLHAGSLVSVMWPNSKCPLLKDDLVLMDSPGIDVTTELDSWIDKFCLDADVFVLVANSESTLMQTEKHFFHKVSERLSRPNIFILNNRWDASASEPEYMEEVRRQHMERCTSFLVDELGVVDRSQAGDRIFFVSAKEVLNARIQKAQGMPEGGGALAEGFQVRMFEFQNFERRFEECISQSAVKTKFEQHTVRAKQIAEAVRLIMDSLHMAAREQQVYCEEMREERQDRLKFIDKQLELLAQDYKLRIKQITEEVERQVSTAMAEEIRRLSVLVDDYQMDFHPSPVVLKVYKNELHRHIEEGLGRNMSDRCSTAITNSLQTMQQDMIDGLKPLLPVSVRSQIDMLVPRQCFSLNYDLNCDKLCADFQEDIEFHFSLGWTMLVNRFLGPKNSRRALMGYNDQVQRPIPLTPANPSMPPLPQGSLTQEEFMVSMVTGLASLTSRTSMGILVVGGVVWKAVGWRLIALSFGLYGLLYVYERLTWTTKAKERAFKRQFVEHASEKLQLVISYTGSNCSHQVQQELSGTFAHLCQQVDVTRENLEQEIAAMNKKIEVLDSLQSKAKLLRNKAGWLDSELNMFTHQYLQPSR
Sequence of UniProt P31948 (P31948 whole entry, looked up): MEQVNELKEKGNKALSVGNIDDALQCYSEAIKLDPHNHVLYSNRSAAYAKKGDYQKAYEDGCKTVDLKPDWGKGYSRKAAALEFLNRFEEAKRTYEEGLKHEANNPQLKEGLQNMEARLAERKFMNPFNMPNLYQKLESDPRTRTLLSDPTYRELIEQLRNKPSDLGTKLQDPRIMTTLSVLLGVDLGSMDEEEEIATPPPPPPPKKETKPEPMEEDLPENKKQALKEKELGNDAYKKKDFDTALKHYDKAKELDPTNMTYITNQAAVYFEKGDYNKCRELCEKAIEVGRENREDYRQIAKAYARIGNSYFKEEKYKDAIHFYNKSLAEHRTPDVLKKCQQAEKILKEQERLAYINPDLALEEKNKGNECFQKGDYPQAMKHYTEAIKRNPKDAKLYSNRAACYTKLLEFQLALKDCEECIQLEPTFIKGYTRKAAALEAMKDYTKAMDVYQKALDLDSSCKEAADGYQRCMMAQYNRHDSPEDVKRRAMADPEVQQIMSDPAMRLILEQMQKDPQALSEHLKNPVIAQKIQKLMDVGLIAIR
Sequence of UniProt P50213 (P50213 whole entry, looked up): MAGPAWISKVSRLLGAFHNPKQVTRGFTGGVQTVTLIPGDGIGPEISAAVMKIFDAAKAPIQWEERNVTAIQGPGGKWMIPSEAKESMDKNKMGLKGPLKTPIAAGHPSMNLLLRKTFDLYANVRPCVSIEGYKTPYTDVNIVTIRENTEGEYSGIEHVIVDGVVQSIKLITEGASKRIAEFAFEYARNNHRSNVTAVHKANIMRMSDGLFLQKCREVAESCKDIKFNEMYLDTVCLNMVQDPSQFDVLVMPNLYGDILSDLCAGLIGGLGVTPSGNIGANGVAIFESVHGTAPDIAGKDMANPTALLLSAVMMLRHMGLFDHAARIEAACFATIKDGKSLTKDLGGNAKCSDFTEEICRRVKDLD
Sequence of UniProt P35611 (P35611 whole entry, looked up): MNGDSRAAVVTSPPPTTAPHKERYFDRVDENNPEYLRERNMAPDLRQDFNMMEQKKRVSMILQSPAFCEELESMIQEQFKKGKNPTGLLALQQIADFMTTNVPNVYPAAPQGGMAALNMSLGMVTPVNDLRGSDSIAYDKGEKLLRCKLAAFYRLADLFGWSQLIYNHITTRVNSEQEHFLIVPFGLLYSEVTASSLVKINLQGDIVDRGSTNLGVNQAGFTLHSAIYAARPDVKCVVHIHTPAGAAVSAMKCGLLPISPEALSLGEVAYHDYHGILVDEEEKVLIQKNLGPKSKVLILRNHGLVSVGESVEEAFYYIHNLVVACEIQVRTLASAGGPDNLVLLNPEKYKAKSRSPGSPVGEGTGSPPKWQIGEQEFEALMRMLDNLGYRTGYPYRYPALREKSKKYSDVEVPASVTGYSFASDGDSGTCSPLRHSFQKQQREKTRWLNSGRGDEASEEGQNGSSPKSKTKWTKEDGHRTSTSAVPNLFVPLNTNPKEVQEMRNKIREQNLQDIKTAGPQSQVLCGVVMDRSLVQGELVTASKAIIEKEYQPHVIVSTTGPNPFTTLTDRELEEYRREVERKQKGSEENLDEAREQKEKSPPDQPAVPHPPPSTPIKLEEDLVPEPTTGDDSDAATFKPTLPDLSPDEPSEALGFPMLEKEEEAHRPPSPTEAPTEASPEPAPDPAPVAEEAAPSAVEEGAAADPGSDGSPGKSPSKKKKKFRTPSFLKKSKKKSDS

Target	log2 ratio of iodoacetamide-alkyne labeling
UniProt P41250_C616	-0.119 (inactive)
BCR C395 (UniProt P11274)	1.17 (active)
UniProt P0DN79_C15	2.27 (active)
MBD4 C268 (UniProt O95243)	1.12 (active)
ADD1 C253 (UniProt P35611)	0.101 (inactive)
MAT2A C104 (UniProt P31153)	0.274 (inactive)
EEF2 C812 (UniProt P13639)	0.148 (inactive)
MFN2 C348 (UniProt O95140)	-0.0549 (inactive)
VDAC2 C8 (UniProt P45880)	0.376 (inactive)
RNH1 C85 (UniProt P13489)	0.0022 (inactive)
MAP1B C1814 (UniProt P46821)	0.438 (inactive)
GALK1 C351 (UniProt P51570)	0.243 (inactive)
UniProt P49459_C88	0.243 (inactive)
MAP1B C73 (UniProt P46821)	0.173 (inactive)
PYGB C326 (UniProt P11216)	0.332 (inactive)
SRI C194 (UniProt P30626)	-0.125 (inactive)
ETFB C42 (UniProt P38117)	0.207 (inactive)
GART C466 (UniProt P22102)	0.199 (inactive)
NSF C11 (UniProt P46459)	0.206 (inactive)

Target	log2 ratio of iodoacetamide-alkyne labeling
RPS17 C35 (UniProt P08708)	-0.00485 (inactive)
RTN3 C34 (UniProt O95197)	1.43 (active)
FLNA C1453 (UniProt P21333)	0.357 (inactive)
DNAJB1 C267 (UniProt P25685)	0.268 (inactive)
NF1 C383 (UniProt P21359)	0.376 (inactive)
IDH3A C359 (UniProt P50213)	1.05 (active)
STIP1 C339 (UniProt P31948)	0.0728 (inactive)
SP1 C604 (UniProt P08047)	-0.0454 (inactive)
VDAC2 C227 (UniProt P45880)	1.39 (active)
MPG C56 (UniProt P29372)	1.66 (active)
ARF4 C62 (UniProt P18085)	-0.015 (inactive)
HNRNPH1 C267 (UniProt P31943)	0.211 (inactive)
CAPZA2 C111 (UniProt P47755)	0.0355 (inactive)
GALK1 C170 (UniProt P51570)	0.0992 (inactive)
HSPA4 C417 (UniProt P34932)	0.208 (inactive)
UniProt P00519_C1100	0.9 (inactive)
PGLS C32 (UniProt O95336)	0.724 (inactive)
MAP4K4 C202 (UniProt O95819)	0.624 (inactive)
